# Measured values reported in PubChem BioAssay (NCATS).
# Records with an inconclusive call do not appear. Activity calls are given as the source filed them. Calls come from the whole dose curve; as a rule, active = well fitted inhibition curve with a large enough effect; inconclusive = small, poorly fitted or top-dose-only effect; inactive = flat fitted curve, though single readings scatter.
# Molecular target: Phospholipid hydroperoxide glutathione peroxidase GPX4 (Homo sapiens) (UniProt P36969)
# Sequence (P36969 whole entry, looked up): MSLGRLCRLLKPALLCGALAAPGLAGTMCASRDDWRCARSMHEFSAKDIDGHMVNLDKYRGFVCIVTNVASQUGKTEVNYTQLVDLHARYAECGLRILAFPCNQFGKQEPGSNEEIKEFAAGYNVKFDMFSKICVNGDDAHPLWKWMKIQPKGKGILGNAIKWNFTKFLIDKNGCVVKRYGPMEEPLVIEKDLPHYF
# Assay: Primary qHTS Assay for Inhibitors of Recombinant Selenoprotein Glutathione Peroxidase 4 (GPX4) (AID 1845192); note: nearly all actives have a fitted effect of over 65% in size
# Details: recombinant GPX4, GR-coupled NADPH fluorescence, 15 min; series mostly up to 50 µM; activity change, negative = inhibition: at the top concentration
# Summary of the method: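 NADPH consumption, followed by fluorescence at 340/450 nm between 0 and 15 min, reports GPX4 activity via coupled glutathione reductase (100 nM). Enzyme 200 nM was pre-exposed to compound 30 min; 0.5 mM cumene hydroperoxide and 1 mM GSH served as substrates.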
# % is set by controls: 0 for no effect and ±100 for the full control effect.
Structure (SMILES),"activity change, negative = inhibition",Potency
O=S1(=O)CCN(Cc2cc(NCC3CCOCC3)c3[nH]c(-c4ccccc4)cc3c2)CC1,-3.35% (inactive),–
O=C(c1ccccc1)c1c(O)cc(O)cc1O[C@@H]1O[C@H](CO)[C@@H](O)[C@H](O)[C@H]1O,1.48% [at 27.8 µM] (inactive),–
CC(C)C[C@H](CO)Nc1nc(S[C@@H](C)c2ccccc2)nc2nc(N)sc12,-14.9% (inactive),–
O=C(c1ccc(Cl)cc1)N1CCN(c2ccnc3cc(Cl)ccc23)CC1,-7.22% (inactive),–
Cc1c[nH]c2ncnc(N3CCC(CN)(C(=O)Nc4cccc(OC(=O)N(C)C)c4)CC3)c12,–,inactive
C=CC(=O)Nc1cccc(Nc2nc(Nc3ccc(OCCOC)cc3)ncc2F)c1,4.52% (inactive),–
Cc1c(OCc2cccc(-c3ccc(C(=O)O)cc3)c2)cc2c(c1C)C(=O)C(C1CCCC1)C2 (centres undefined),-0.234% (inactive),–
COc1c(CCC(=O)O)cccc1O[C@@H]1O[C@H](CO)[C@@H](O)[C@H](O)[C@H]1O,-1.12% [at 27.8 µM] (inactive),–
C[C@]12CC[C@@H]3c4ccc(O)c(O)c4CC[C@H]3[C@@H]1CCC2=O,-18.7% (inactive),–
CCOC(=O)N1CCC(CN(Cc2ccc(Cl)cc2)Cc2ccc([N+](=O)[O-])s2)C1 (centres undefined),-9.14% (inactive),–
C=C1C(OC2OC(CO)C(O)C(O)C2O)CC2C(C)(C)C(O)CCC2(C)C1CC/C(C)=C\COC(=O)CC(=O)O (centres undefined),4.51% [at 15.3 µM] (inactive),–
Fc1ccc2c(CCNCc3cccc(OCC(F)(F)C(F)F)c3)c[nH]c2c1,6.19% (inactive),–
Cc1[nH]c(/C=C2\C(=O)Nc3ccc(S(=O)(=O)N(C)c4cccc(Cl)c4)cc32)c(C)c1C(=O)N1CCN(C)CC1,-6.42% (inactive),–
CCn1c2ccccc2c2cc(Nc3ccnc(NCCCN4CCOCC4)n3)ccc21,-16.1% (inactive),–
